The values that follow come from PubChem BioAssay AID1688 (National Center for Advancing Translational Sciences (NCATS), 2009).

The structures appear in SMILES notation. The whole screen tested about 220,000 compounds, of which about 2,400 (1.1%) were called active. Not shown: some 7% with an inconclusive outcome. This excerpt belongs to a sample that is enriched for actives. Unmarked numbers belong to inactive results. Calls come from the whole dose curve; as a rule, active = well fitted inhibition curve with a large enough effect; inconclusive = small, poorly fitted or top-dose-only effect, or effect the other way; inactive = no such curve, though single readings can be large or run the other way.
% is set by controls: 0 for no effect and ±100 for the full control effect.

This assay can be described thus: qHTS Multiplex Assay to Identify Dual Action Probes in a Cell Model of Huntington: Aggregate Formation (GFP). Note: nearly all actives have a fitted effect of over 60% in size. Conditions: PC12 HttQ103-GFP aggregates, Acumen cytometry, 40 h; series mostly up to 9.22 µM; activity change, negative = inhibition: at the top concentration. The text has this:
NIH Chemical Genomics Center [NCGC]
NIH Molecular Libraries Probe Production centers Network [MLPCN]
Assay Submitter (PI): Wei Zheng
Huntington's disease is a neurodegenerative disorder caused by a trinucleotide repeat expansion in Exon 1 of the Huntingtin gene. The CAG trinucleotide encodes glutamine and polyglutamine expansions cause cell death in selective areas of the brain. Huntington polyglutamine repeats have the tendency to form aggregates which are observable in later stages of the disease. The exact nature of the aggregates, whether toxic, protective, or insignificant, is unclear.
A stable PC12 cell line containing a gene fusion of Exon 1 of the Huntingtin gene linked to GFP under the control of the inducible ecdysone promoter were used as the cell-based model of Huntington Disease for high throughput screening. Exon 1 of the Huntingtin gene contained an expansion of 103 polyglutamines (Q103) which, when expressed, caused cell death and distinct, bright GFP aggregates. The amount of cell death and the size and intensity of GFP aggregates increased over time and induction level. The cell death were quantified with a measurement of ATP content in the cells. A maximal 40-50% of cell death was observed when the Huntington gene was induced in this cell line.
We optimized this assay in a homogeneous 1536 well format. A quantitative high throughput screen (qHTS) was conducted on the PC12 cells which were induced to express the toxic fusion construct. Small molecules which reduced aggregate formation were identified bu using a laser scanning cytometer calibrated to detect the aggregates in cell lysates.
PC12 cells stably containing a construct with an ecdysone inducible promoter expressing GFP fused to the exon 1 of HTTQ103 (Huntington protein which containing a 103 ployglutamine expansion) were used.
NCGC Assay Protocol Summary:
Sequence, Parameter, Description
1, Reagent, 5 uL 1500 cells/well 1536 TC treated White clear bottom plate
2, Compound, 23 nL Tebufenozide inducer (100 nM final) to all columns
3, Compound, 23 nL 40 uM to 0.5 nM Libraries
5, Reagent, 5 ul ATPLite cell death assay reagent
6, Detector, Aggregate quantitation by Acumen Explorer
Media consisted of phenol red free DMEM + 5% equine serum (Hyclone # SH30072.03 ), 5% supplemented Bovine Calf Serum (Hyclone # SH30074.03 ), 1x pen/strep, no G418
Acumen Explorer was used to quantitate GFP aggregates using the following criteria: […] laser excitation, 500-530 nm emission, the PMT was set at a voltage of 450 volts, and objects ranging in size of […] in size having a signal of 6 STDEV above background were collected.
Control columns: 1 = DMSO, 2= 2 uM teb dilns (1:1), 4 = 100 nM Teb inducer. Sample columns received 100 nM Teb.
As to `CCCCCn1c(=O)c(C(=O)NCc2ccccn2)c(O)c2ccccc21`, the Potency was 31.6 µM (active).

For `O=C(N/N=C/c1ccc([N+](=O)[O-])o1)c1cc([N+](=O)[O-])cc([N+](=O)[O-])c1O`, the “activity change, negative = inhibition” value was 8.73% [at 46.1 µM].

As to `CN1CCN(/N=C/c2c[nH]c3ccccc23)CC1`, the “activity change, negative = inhibition” value is -7.16%.

As to `COC([CH2][Hg])CNC(=O)c1ccccc1OCC(=O)O` (stereo not given), the “activity change, negative = inhibition” value was 7.98% [at 46.1 µM].

As for `CC1C2Cn3c(nc4ccccc43)C1N(C)O2` (stereo not given), the “activity change, negative = inhibition” value was -32.9%.

Consider `COc1cccc(CN2CCCC(C(=O)c3ccccc3SC)C2)c1O` (stereo not given), for which the “activity change, negative = inhibition” value is 7.86%.

In the case of `O=Cc1cn(Cc2ccc(F)cc2Cl)c2ccccc12`, the Potency was 10 µM (active).

As to `CN1CCCC(=C(c2cccs2)c2cccs2)C1`, the “activity change, negative = inhibition” value was 12.7% [at 46.1 µM].

In the case of `C=CCN1CCC23c4c5ccc(O)c4O[C@H]2C(=O)CC[C@@]3(O)C1C5` (stereo not given in full), the “activity change, negative = inhibition” value was -12.6% [at 46.1 µM].

In the case of `CC(C)c1ccc(-n2c(O)c(/C=N/N3CCOCC3)c(=O)[nH]c2=S)cc1`, the “activity change, negative = inhibition” value is -11.4%.

Turning to `CCCCC(=O)N/N=C/c1c(O)n(CCC2=CCCCC2)c(=O)[nH]c1=O`, the “activity change, negative = inhibition” value is 7.87%.

As to `Cc1ncc(CC(=O)n2cc(C(=O)c3cc(Cl)ccc3O)cn2)s1`, the Potency is 14.1 µM (active).

Take `COc1ccc(-n2c(-c3ccccc3)nc3ccccc3c2=O)cc1`: the “activity change, negative = inhibition” value was -2.76%.

Consider `CC[N+]1(CCOC(=O)C(O)(c2ccccc2)c2ccccc2)CCCCC1`, for which the “activity change, negative = inhibition” value was 0.998% [at 46.1 µM].

As for `c1ccc2sc(SNC3CCCCC3)nc2c1`, the “activity change, negative = inhibition” value was 4.56% [at 46.1 µM].

Consider `CCCCC(=O)N/N=C/c1c(O)n(CC)c(=S)n(CC)c1=O`, for which the Potency is 3.98 µM (active).

`CCCCC(=O)N/N=C/c1c(O)n(-c2ccccc2)c(=O)[nH]c1=O`: the “activity change, negative = inhibition” value is -6.96%.

`CCCCCn1c(=O)c(C(=O)Nc2c(C)n(C)n(-c3ccccc3)c2=O)c(O)c2ccccc21`: the “activity change, negative = inhibition” value was -4.15% [at 46.1 µM].

With `CC(Cc1ccccc1)NC=O` (stereo not given), the “activity change, negative = inhibition” value was 7.73% [at 46.1 µM].

As to `CCCn1c(C(=O)c2ccccc2OC)nc2ccccc21`, the “activity change, negative = inhibition” value is 5.56%.
